Source: PubChem BioAssay (several laboratories)
Sampled rows, rich in hits. Any-hit rate of the full collection: about 4.2%.
tim10-1 inh = growth inhibitors of tim10-1 mutant yeast; inhibition, % at 20 µM; S. cerevisiae tim10-1 ts strain growth, BacTiter-Glo, 24 h; hit rate 2.2% among 330,000;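 active = inhibition of at least 40%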;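 also: mutant grown at 25 °C; 0% = DMSO wells with yeast and 100% = wells holding no yeast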
TIM10 inh = TIM10 yeast growth inhibition; S. cerevisiae TIM10 strain growth, BacTiter-Glo luminescence, 24 h; inhibition, % at 10 µM; hit rate 1.4% among 330,000; AID 463195;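 active = inhibition of 40% or more at the single tested concentration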;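 also: wild-type TIM10 isogenic control strain grown at permissive 25 °C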
NALP1 yeast inh = blocks the NALP1 inflammasome reconstituted in yeast; S. cerevisiae NALP1/ASC/caspase-1 growth, X-gal OD620, 72 h; inhibition, % at 10 µM; hit rate 0.61% among 280,000; in the data active = inhibition mostly above about 24%, no sharp cut-off; inactive = mostly below about 32%
tim23-1 inh = growth inhibitors of tim23-1 mutant yeast; S. cerevisiae tim23-1 growth, BacTiter-Glo luminescence, 24 h; hit rate 1.3% among 330,000; inhibition, % at 20 µM;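 active = growth inhibition of the mutant yeast at or above 50%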;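 also: temperature-sensitive mutant grown at 25 °C; plate controls were DMSO-treated mutant yeast for no effect and medium wells lacking yeast for full effect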
V-ATPase pH = regulators of yeast V-ATPase proton transport. response, % at 10 µM. AID 504577. hit rate 0.37% among 350,000. S. cerevisiae, pHLuorin cytosolic pH fluorescence; in the data active = response mostly above about 7.3%, no sharp cut-off; inactive = mostly below about 5.4%; also: actives read high
NLRP3 yeast inh = inhibitors of NALP3 inflammasome in yeast; Yeast reconstituted NLRP3/ASC/caspase-1, beta-gal luminescence, 24 h; inhibition, % at 10 µM; hit rate 0.39% among 330,000; AID 2825;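 active = inhibition of 50% or more; inactive = inhibition below 50%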;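 also: plate controls were induced DMSO wells for no effect and uninduced yeast grown without galactose for full effect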
tim10-1 conf = confirmation of tim10-1 mutant yeast growth inhibitors. inhibition, % at 20 µM. hit rate 56% among 7,400. S. cerevisiae tim10-1 ts strain growth, BacTiter-Glo, 24 h. shares compounds with tim10-1 inh;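 active = inhibition of yeast growth at or above a set limit in either of two repeat tests at 20 µM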;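 also: tim10-1 mutant grown at permissive 25 °C to find synthetic lethal compounds; 0% = DMSO yeast wells and 100% = medium wells without yeast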
An asterisk follows results filed as active; nt = not tested or not shown.

SMILES | tim10-1 inh | TIM10 inh | NALP1 yeast inh | tim23-1 inh | V-ATPase pH | NLRP3 yeast inh | tim10-1 conf
C=CCNC(=O)C(=O)NCC1CCCN1S(=O)(=O)c1cccs1 (centres undefined) | 3 | 10 | nt | 1 | -1 | 11 | nt
Cc1oc2c(Cl)c(Cl)c(O)c(CN(C)C)c2c1C(=O)c1ccc(Cl)cc1 | 49* | 38 | -5 | 45 | -4 | 18 | 53*
C/C(=N\NC(=S)NCc1ccccc1)c1ccc(C(C)(C)C)cc1 | 42* | 28 | 24 | 38 | -1 | 21 | 24
COc1ccccc1OCCNC(=O)Nc1ccc(Br)cc1 | 40* | -7 | 12 | 27 | -5 | 15 | 31*
Cc1cccc(NC(=S)N/C(=N/S(=O)(=O)c2ccccc2)c2ccccc2)c1 | 42* | 26 | 6 | 20 | -1 | 17 | 14
O=C(Nc1ccc(F)cc1Cl)C1=COCCO1 | 14 | 4 | nt | 8 | -4 | -1 | nt
CC(=O)c1ccc(NC(=O)Cn2nc(C)cc2C)cc1 | 7 | -7 | 23 | 0 | 0 | 14 | nt
CCCNC(=O)c1ccc(Cl)cc1Cl | 97* | 3 | 4 | 5 | 0 | 4 | -2
Cc1ccc(-c2nc(-c3ccccn3)no2)cc1 | 43* | 17 | 12 | 39 | -3 | 32 | 17
Cc1cc(C)c(/C=C(\C#N)C(N)=S)c(C)c1 | 41* | 27 | 8 | 46 | 3 | 12 | 23
O=C(CCCN1C(=O)c2ccccc2C1=O)Nc1ccc(S(=O)(=O)N2CCCCC2)cc1 | 41* | 9 | -5 | 31 | 1 | -9 | 32*
CCc1cc2c(=O)nc3n(c2s1)Cc1ccccc1/C3=C(/O)c1ccc(F)cc1 | 44* | 19 | 13 | 43 | 0 | 18 | 35*
COc1ccccc1N1CCN(S(=O)(=O)c2ccc3nc(-c4ccccc4)[nH]c3c2)CC1 | 42* | 31 | 25 | 37 | 0 | 20 | 27
Cc1ccc(S(=O)(=O)NCCC(=O)N2CCN(S(=O)(=O)c3ccccc3)CC2)cc1C | -17 | 0 | nt | -6 | 0 | 2 | nt
Cc1ccc(-n2c(C)cc(C(=O)Cn3nc(C(=O)O)c4ccccc4c3=O)c2C)cc1 | 42* | 16 | 42 | 26 | 0 | 9 | 15
CC(C)(C)c1cc(=O)[nH]c(SCc2ccccc2)n1 | 41* | 17 | 10 | 32 | 7 | -6 | 24
CC(C)c1ccc(NC(=O)c2cc(S(=O)(=O)NCC3COc4ccccc4O3)ccc2F)cc1 (centres undefined) | 43* | 38 | 35 | 34 | 4 | 3 | 43*
COc1ccc(Cn2c(SCc3cc(C)ccc3C)nc3cc(OC)c(OC)cc3c2=N)cc1 | 59* | -39 | -1 | 3 | 2 | 29 | 34*
CCOC(=O)C1CCCN(C(=O)c2cc(-c3ccco3)nc3ccccc23)C1 (centres undefined) | 8 | -2 | nt | 7 | 1 | -4 | nt
CCOC(=O)c1cc2c(ccn2C)n1CC(=O)Nc1ccc(F)cc1 | 6 | 17 | 9 | -1 | -2 | 18 | nt
Cc1ccc(S(=O)(=O)/N=C2/NC(=O)/C(=C\c3ccccc3)S2)cc1 | 11 | 11 | nt | 39 | -4 | 19 | nt
CCN(C/C=C/c1ccccc1OC)Cc1ccccc1 | -8 | -20 | -32 | -8 | -1 | 12 | nt
O=C(Nc1ccccc1)c1ccc(-c2ccccc2C(F)(F)F)o1 | 44* | 20 | 43 | 40 | 2 | 28 | 27
Cc1ccc2c(N)c(C(=O)N(c3ccccc3)c3ccccc3)sc2n1 | 44* | 26 | 20 | 13 | -4 | -2 | 24
CCc1ccc(NC(=O)CSc2nc3ncc(Br)cc3[nH]2)cc1 | -4 | -2 | 4 | 1 | 0 | 5 | nt
CCOCc1nnc(NC(=O)CCc2ccccc2)s1 | 16 | 0 | -1 | -12 | -6 | 6 | nt
C/C(=N\NC(=S)NC(C)C)c1ccccc1OC(F)F | 41* | 25 | -9 | 26 | -4 | 10 | 30*
